# Several values for one entry are separate records, joined by “and”; a condition that tells them apart may be missing. Identical values can stand only once. Records with an inconclusive call do not appear. Where a call stands in place of a potency, no number is given. Values without a mark were called inactive. Activity calls are given as the source filed them. Calls follow the shape of the dose curve; as a rule, active = well fitted curve in the direction sought with a large enough effect; inconclusive = small, poorly fitted or top-dose-only effect, or another doubt; inactive = no such curve, though single readings can be large; an effect the other way counts as inactive or inconclusive.
# Tests used:
# [1] = Viability qHTS for spleen associated tyrosine kinase inhibitor (SYKi) drug resistant MV4-11 cells (AID 1963824); also: nearly all actives have a fitted effect of over 35% in size; also: potency is read from the fitted curve at half-maximal effect
# Method in brief: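 SYK-inhibitor-resistant MV4-11 AML cells were seeded at 500 per well onto compound and cultured 72 hours (37 °C, 5% CO2). CellTiter-Glo was then added, and after 10 min at room temperature, luminescence gave viability.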
# [2] = Quantitative highthroughput screen to assess conditional lethalithy of NOMO1 cells grown in RPMI1640 with untreated serum (RPMI+s) (AID 1963876); also: nearly all actives have a fitted effect of over 35% in size
# Method in brief: (§1)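 Each medium arm—HPLM with 10% dialyzed FBS, or RPMI1640 with 5 mM glucose and 10% untreated or dialyzed FBS—was screened against an 11-point, 3-fold compound titration for 48 h at 37 °C, with CellTiter-Glo luminescence as endpoint.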
# [3] = Quantitative highthroughput screen to assess conditional lethalithy of NOMO1 cells grown in Human Plasma-Like Medium with dialyzed fetal bovine serum (HPLM+ds) (AID 1963878); also: nearly all actives have a fitted effect of over 35% in size
# Method in brief: as §1
# [4] = Quantitative highthroughput screen to assess conditional lethalithy of P12 Ichikawa cells grown in Human Plasma-Like Medium with dialyzed fetal bovine serum (HPLM+ds) (AID 1963879); details: Potency: viability; also: series mostly up to about 46 µM; nearly all actives have a fitted effect of over 35% in size
# Method in brief: as §1
# [5] = Quantitative highthroughput screen to assess conditional lethalithy of P12 Ichikawa cells grown in RPMI1640 with dialyzed fetal bovine serum (RPMI+ds) (AID 1963880); details: Potency: P12-Ichikawa viability; also: nearly all actives have a fitted effect of over 35% in size
# Method in brief: as §1
# [6] = Quantitative highthroughput screen to assess conditional lethalithy of SEM cells grown in Human Plasma-Like Medium with dialyzed fetal bovine serum (HPLM+ds) (AID 1963882)
# Method in brief: as §1
# [7] = Quantitative highthroughput screen to assess conditional lethalithy of SEM cells grown in RPMI1640 with unreated serum (RPMI+s) (AID 1963883); also: nearly all actives have a fitted effect of over 35% in size
# Method in brief: as §1
# [8] = Quantitative highthroughput screen to assess conditional lethalithy of SEM cells grown in RPMI1640 with dialyzed fetal bovine serum (RPMI+ds) (AID 1963884); also: nearly all actives have a fitted effect of over 35% in size; also: potency is read from the fitted curve at half-maximal effect; as to Viability: series mostly up to about 46 µM
# Method in brief: as §1
# [9] = Cellular viability qHTS for adrenocortical cancer (ACC) cell line NCI-H295R (AID 1963990); also: nearly all actives have a fitted effect of over 60% in size; also: potency is read from the fitted curve at half-maximal effect
# Method in brief: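 CellTiter-Glo ATP luminescence, read 48 h after compound addition, measured viability of NCI-H295R adrenocortical cells grown serum-free with ITS. Final concentrations spanned up to 46 uM. Data normalized to DMSO and doxorubicin, fitted for IC50 and maximal response.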
# [10] = Cellular viability qHTS for adrenocortical cancer (ACC) cell line SW-13 (AID 1963989); details: SW-13 ACC cells viability, CellTiter-Glo, 48 h; activity (max response): active compounds read low; also: nearly all actives have a fitted effect of over 65% in size; also: potency is read from the fitted curve at half-maximal effect;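 as to activity (max response): cells grown in serum-free medium with ITS supplement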
# Method in brief: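 Viability was read as CellTiter-Glo luminescence after 48 h compound treatment (up to 46 uM final) of SW-13 cells grown serum-free; titration curves were fit with a four-parameter logistic model to give IC50 and efficacy.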
# [11] = Quantitative highthroughput screen to assess conditional lethalithy of NOMO1 cells grown in RPMI1640 with dialyzed fetal bovine serum (RPMI+ds) (AID 1963877); also: nearly all actives have a fitted effect of over 30% in size; also: potency is read from the fitted curve at half-maximal effect; as to Viability: series mostly up to about 46 µM
# Method in brief: as §1
# [12] = Quantitative highthroughput screen to assess conditional lethalithy of P12 Ichikawa cells grown in RPMI1640 with untreated serum (RPMI+s) (AID 1963881); details: Potency: viability; also: nearly all actives have a fitted effect of over 35% in size; also: potency is read from the fitted curve at half-maximal effect; as to Viability: series mostly up to about 46 µM
# Method in brief: as §1
structure (smiles),measurement,setting,value
CN(C(=O)CN1C(=O)COc2cc(Cl)c(Cl)cc21)[C@@H](CN1CCCC1)c1ccc(-c2cccc(C(N)=O)c2)cc1,Potency,[1],8.2 µM (active)
O=C1N[C@@H](Cc2ccccc2)CN2CCCC[C@@H]12,Potency,[1],inactive
CNC(=O)c1ccc(N2C(=S)N(c3ccc(C#N)c(C(F)(F)F)c3)C(=O)C23CCC3)cc1F,Potency,[1],18.6 µM (active)
same,Potency,[2],inactive
same,Potency,[3],inactive
same,Potency,[4],inactive
same,Potency,[5],inactive
same,Potency,[6],inactive
same,Potency,[7],inactive
same,Potency,[8],inactive
same,Potency,[9],inactive
C[C@H](NC(=O)Cc1cc(F)cc(F)c1)C(=O)N[C@@H]1N=C(c2ccccc2)c2ccccc2N(C)C1=O,Potency,[1],inactive
COc1ccc(CC2C(=O)NC(C)C(=O)N(C)C3Cc4ccc(cc4)Oc4cc(ccc4OC4OC(CO)C(O)C(O)C4O)CC(C(=O)NC(C)C(=O)NC(CCC(=O)O)C(=O)N2C)N(C)C3=O)cc1 (stereo unspecified),Potency,[1],0.618 µM (active)
CN1CCN(c2ccc([N+](=O)[O-])c3no[n+]([O-])c23)CC1,Potency,[1],8.33 µM (active)
same,Potency,[2],inactive
same,activity (max response),[10],1.98%
CO[C@H]1[C@H](O)[C@H](O[C@H]2CC[C@]3(C=O)C4CC[C@]5(C)[C@H](C6=CC(=O)OC6)CC[C@]5(O)C4CC[C@@H]3C2)O[C@@H](C)[C@@H]1O (stereo partly specified),Potency,[1],0.02 µM (active)
O=C(O)c1ccnc2cc(C(OCCN3CCCCC3)c3ccccc3Cl)[nH]c12 (stereo unspecified),Potency,[1],inactive
CC(CCc1ccc(O)cc1)O[C@@H]1O[C@H](CO[C@H]2OC[C@](O)(CO)[C@H]2O)[C@@H](O)[C@H](O)[C@H]1O (stereo partly specified),Potency,[1],inactive
CC1=C[C@H]2O[C@@H]3C[C@H]4OC(=O)/C=C/C=C/C(=O)OCC/C(C)=C/C(=O)OC[C@@]2(CC1)[C@]4(C)[C@]31CO1,Potency,[1],0.0056 µM (active)
C=C1[C@@H](O)[C@]2(O)OC[C@]34C2[C@]2(C)C(C[C@H]3OC(=O)[C@H](O)[C@@]14O)C(C)=CC(=O)[C@H]2O (stereo partly specified),Potency,[1],3.17 µM (active)
CCc1c(C(=O)C(N)=O)c2c(OCC(=O)OC)cccc2n1Cc1ccccc1,Potency,[1],2.31 µM (active)
Clc1ccccc1C(c1ccccc1)(c1ccccc1)n1cccn1,Potency,[1],16.6 µM (active)
same,Potency,[2],inactive
same,Potency,[11],inactive
same,Potency,[3],inactive
same,Potency,[4],inactive
same,Potency,[5],inactive
same,Potency,[6],inactive
same,Potency,[7],inactive
same,activity (max response),[10],-15.1%
same,Potency,[9],inactive
CCCCOC(=O)c1ccnc2cc(C(OCCN3CCCCC3)c3ccccc3Cl)sc12 (stereo unspecified),Potency,[1],20.6 µM (active)
C/C=C1/CN2CC[C@]34C(=Nc5ccccc53)[C@@H]2C[C@@H]1[C@H]4C(=O)OC,Potency,[1],2.27 µM (active)
C=C1C[C@@H]2[C@H](CC[C@]3(C)C(=O)CC[C@@H]23)[C@@]2(C)C=CC(=O)C=C12,Potency,[1],5.96 µM (active) and 11.8 µM (active)
COC1CC(OC2CCC3(C)C(=CCC4C3CCC3(C)C(C(C)OC5OC(COC6OC(CO)C(O)C(O)C6O)C(O)C(O)C5O)CCC43O)C2)OC(C)C1OC1OC(C)C(O)C(OC)C1O (stereo unspecified),"viability, % of control",[1],87.9% [at 9.25 µM]
C=CCN1CCC2(C)c3cc(O)ccc3C[C@H]1[C@H]2C,Potency,[1],inactive
O=c1[nH]c2ccccc2n1C1CCN(Cc2ccc(-c3[nH]c4cc5ncnc5cc4nc3-c3ccccc3)cc2)CC1,Potency,[1],1.84 µM (active)
same,Potency,[2],inactive
same,Potency,[3],inactive
same,Potency,[4],inactive
same,Potency,[9],22.4 µM (active)
COC1=CC(=O)O[C@@H](/C=C/c2ccccc2)C1,Potency,[1],inactive
Cn1cc(C2=C(c3cn(C4CCN(Cc5ccccn5)CC4)c4ccccc34)C(=O)NC2=O)c2ccccc21,Potency,[1],5.25 µM (active)
same,Potency,[2],inactive
same,Potency,[4],inactive
same,Potency,[5],inactive
same,Potency,[12],inactive
same,Potency,[8],5.9 µM (active)
same,activity (max response),[10],-7.67% and -14.7%
same,Potency,[9],inactive
c1cc2c(c(N3CCNCC3)c1)OCCO2,Potency,[1],inactive
CN1C(=O)COc2c(C(=O)NC3CN4CCC3CC4)cc(Cl)cc21 (stereo unspecified),Potency,[1],inactive
same,Potency,[2],inactive
same,Potency,[4],inactive
same,Potency,[5],inactive
same,Potency,[6],inactive
same,Potency,[7],inactive
same,activity (max response),[10],0.49% and -6.93%
same,Potency,[9],inactive
COc1cc(C(=O)N2CC[C@@H](O)[C@@H](N)C2)cc2nc(-c3cc4ccccc4n3CC3CC3)n(C)c12,Potency,[11],1.17 µM (active)
C[C@]12CCC(=O)C=C1CC[C@@H]1[C@H]3CC[C@](C)(O)[C@@]3(C)CC[C@@H]12,Potency,[11],inactive
CC(C)[C@H]1C(=O)N[C@H](CO)Cc2c[nH]c3cccc(c23)N1C,Potency,[12],0.372 µM (active)
O=S(=O)(F)Cc1ccccc1,Potency,[12],inactive
CC(C)NCC(O)c1ccccc1Cl (stereo unspecified),Potency,[1],inactive
same,activity (max response),[10],5.55%
same,Potency,[9],inactive
CC(=O)c1c(O)c(C)c(O)c(Cc2c(O)c3c(c(C(=O)/C=C/c4ccccc4)c2O)OC(C)(C)C=C3)c1O,Potency,[1],25.9 µM (active)
same,activity (max response),[10],-2.92%
same,Potency,[9],inactive
CC(C)N(CCC(C(N)=O)(c1ccccc1)c1ccccn1)C(C)C (stereo unspecified),Potency,[1],inactive
same,Potency,[9],inactive
C[C@H](Nc1ncnc2nc[nH]c12)c1nc2ccc(F)cc2c(=O)n1-c1ccccc1,Potency,[1],0.651 µM (active)
same,activity (max response),[10],-19.1%
same,Potency,[9],inactive
COc1ccc(C(c2ccc(OC)cc2)C(Cl)(Cl)Cl)cc1,Potency,[1],21.5 µM (active)
same,Potency,[10],28.2 µM (active)
same,Potency,[9],28.2 µM (active)
CO[C@H]1CCC(O[C@H]2C[C@H]([C@]3(C)CC[C@]4(C[C@H](O)[C@@H](C)[C@@H]([C@@H](C)/C=C(\C)C(=O)[C@H](C)C[C@H](C)C(=O)O)O4)O3)O[C@]3(O[C@@H]([C@H]4O[C@@](O)(CO)[C@H](C)C[C@@H]4C)C[C@@H]3C)[C@@H]2C)O[C@@H]1C (stereo partly specified),Potency,[1],0.209 µM (active)
same,Potency,[9],1.12 µM (active)
CC[N+]1(C)CCCC(OC(=O)C(O)(c2ccccc2)c2ccccc2)C1 (stereo unspecified),Potency,[1],inactive
same,activity (max response),[10],0.735%
same,Potency,[9],inactive
CCCCCCCCCCCCCCCC[N+](C)(C)C,Potency,[1],1.19 µM (active)
same,Potency,[10],7.31 µM (active)
same,Potency,[9],8.2 µM (active)
c1ccc2c(c1)Sc1ccccc1N2CC1CN2CCC1CC2 (stereo unspecified),Potency,[1],26.6 µM (active)
same,Potency,[9],16.4 µM (active)
C[C@]12Cc3cn[nH]c3C[C@@H]1CC[C@@H]1[C@@H]2CC[C@@]2(C)[C@H]1CC[C@]2(C)O,Potency,[1],18.6 µM (active)
same,activity (max response),[10],-0.402% and -24.7%
same,Potency,[9],inactive

# — PubChem BioAssay (NCATS)
